TTR transcr act = TTR transcription activation, primary screen; 1.3% of 92,000 active; SH-SY5Y TTR promoter Gaussia luciferase, luminescence; 100% = recombinant luciferase protein wells; activation, % at 16.7 µM;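 active means activation above the mean of all tested compounds plus 3 SD, cut at about 9.5% in these data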;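 further: cells exposed to compounds for one day before reading; 0% = median of all test compound wells on the plate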
TTR inh HuH7 = HuH7 TTR transcription inhibition, counter-screen; shares compounds with TTR transcr act; HuH7 TTR promoter-Gaussia luciferase reporter, luminescence; inhibition, % at 16.7 µM; 4% of 1,100 active; AID 1117279;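 active means average inhibition above the solvent-only control wells' mean plus 3 SD, cut at about 15% in these data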;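 further: 0% = cells with DMSO only and 100% = cells with inhibitor control FD; inhibitors lower well luminescence so higher value means more inhibition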
TTR up confirm = human TTR transcription activation, confirmation | shares compounds with TTR transcr act | SHSY5Y TTR promoter Gaussia luciferase, luminescence; 100% = purified Lucia enzyme wells, no cells | activation, % at 16.7 µM | 1,100 tested, under 10 active | AID 1117280;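 active means mean activation above a set limit taken from the earlier primary screen, cut at about 11% in these data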;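 further: 0% = DMSO-treated cells and 100% = recombinant Lucia luciferase without cells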
* marks the source's active call; other numbers are inactive results. The sample as a whole holds a higher share of hits than the screen did.

SMILES	TTR transcr act	others
CN(C)CCCNC(=O)C[C@@H]1CC[C@@H]2[C@H](COc3ccc(NC(=O)c4cccc(F)c4)cc3C(=O)N2C)O1	0
Cn1c(=O)cc(OCCCC(=O)Nc2cc(C(F)(F)F)ccn2)c2ccccc21	2
CCC(=O)N1CCC2(CC1)Oc1ccc(Cl)cc1C(=O)C21CC(c2ccc(Cl)cc2)=NO1 (stereo not given)	-3
O=C(NC1CCCC1)C(c1cccnc1)N(C(=O)c1ccco1)c1ccc(F)cc1 (stereo not given)	2
Cc1cc(C)cc(C(=O)N2CCC(CCC(=O)NC3CC3)CC2)c1	0
O=C(NCCCn1ccnc1)c1cc(C2CC2)on1	10*	TTR inh HuH7=-2;TTR up confirm=1
CCCCCCCCCCCCC(=O)CCCCC(=O)O	-1
O=C(NC1CCCCC1)c1cccc(S(=O)(=O)N2CCOCC2)c1	2
O=C(NCc1ccc(F)cc1)c1cc(-c2ccncc2)nc2ccccc12	-3
N#CC1=C(N)NC(=S)C(C(N)=O)C1c1ccccc1F (stereo not given)	12*	TTR inh HuH7=-25;TTR up confirm=0
O=c1[nH]c2cc3c(cc2cc1C(c1nnnn1Cc1ccccc1)N1CCCc2ccccc21)OCO3 (stereo not given)	0
O=C(CCC1CCCCC1)NC1CCCCC1	-1
CC(C)(CO)NC12CC3CC(CC(C3)C1)C2	-1
O=C(COC(=O)c1ccc(O)cc1)Nc1ccc(N2CCCCC2)cc1	3
Cn1cnnc1SCC(=O)Nc1ccc(Oc2ccccc2)cc1	0
CCOC(=O)CCC(NC(=O)CCCCC(=O)NC(CCC(=O)OCC)C(=O)OCC)C(=O)OCC (stereo not given)	4
Cc1ccc(NC(=O)C2CC3CCC2C3)cc1 (stereo not given)	0
O=C(c1ccc2c(=O)n(-c3ccccc3)c(=S)[nH]c2c1)N1CCCCC1	0
Cc1ccc(SCCN2CCN(C)CCC2=O)cc1	0
Cc1ccc(NC(=O)C(=O)NNC(=O)c2ccccc2C)cc1Cl	11*
O=C(COC(=O)c1cc(Br)ccc1O)NNC(=O)c1ccc([N+](=O)[O-])cc1	-2
O=C(CSc1cc(Cl)ccc1Cl)N/N=C/c1ccc[nH]1	-2
C[C@H]1CN([C@@H](C)CO)C(=O)CCCn2cc(nn2)CO[C@@H]1CN(C)C(=O)CCC(F)(F)F	0
CN(C)CCNc1ccc(CO)c2oc3ccc(O)cc3c(=O)c12	16*	TTR inh HuH7=-92;TTR up confirm=13*
Cc1ccc(CN2CC(N3CC=CC3)CS2(=O)=O)cc1 (stereo not given)	0
SMILES	TTR transcr act	others
O=C(COC(=O)COc1ccccc1)NC1CCCC1	5
CCOC(=O)c1cccc(NC(=O)CCc2nc(-c3ccccc3F)no2)c1	5
COc1ccc([C@@H]2CC=C(C(=O)O)[C@H](c3ccccc3F)N2S(=O)(=O)c2ccccc2C)cc1	14*	TTR inh HuH7=16*;TTR up confirm=-1
Cc1cccc(C(C)C)c1NC(=O)C(C)OC(=O)Cc1n[nH]c(=O)c2ccccc12 (stereo not given)	0
Cc1ccc(C(=O)NCCCc2ccccc2)s1	67*	TTR inh HuH7=-7;TTR up confirm=1
COc1cc(-c2ccccc2)nc2ccccc12	0
Cc1cccc(C(=O)Nc2c(C(=O)N(C)C)cnn2-c2ccccc2)c1	11*	TTR inh HuH7=-13;TTR up confirm=-1
CC(Oc1ccccc1)C(=O)N1CCN=C1SCc1ccccc1 (stereo not given)	12*	TTR inh HuH7=29*;TTR up confirm=-2
C[C@@H]1CN([C@H](C)CO)C(=O)CCCn2cc(nn2)CO[C@H]1CN(C)S(=O)(=O)c1ccc(Oc2ccccc2)cc1	17*	TTR inh HuH7=-5;TTR up confirm=-1
COc1ccc(C(c2nnnn2Cc2ccccc2)N2CCN(C(=O)c3ccco3)CC2)cc1 (stereo not given)	-4
CC(=O)c1ccc(OCCCC(=O)N2CCN(S(=O)(=O)c3cccs3)CC2)cc1	-1
C[C@H](NC(=O)[C@H]1N2C(=O)c3ccccc3C2SC1(C)C)C(=O)N1CCCCC1 (stereo not given in full)	5
CC(=O)Nc1cc2c(cc1Br)-c1ccccc1C2	0
COc1ccc(C(=O)Nc2ccc(C(=O)N3CCCC3)cc2)cc1[N+](=O)[O-]	0
O=C(Nc1ccccc1)c1sc(Cl)nc1-c1ccccc1	0
CN1CCN(C2CN(Cc3ccccc3)S(=O)(=O)C2)CC1 (stereo not given)	8
c1ccc(CNc2nc3ccccc3[nH]2)cc1	9.9*	TTR inh HuH7=-4;TTR up confirm=1
CCC(C(=O)N1CCN(Cc2ccc3c(c2)OCO3)CC1)n1nnc2ccccc2c1=O (stereo not given)	1
COP(=O)(O)[C@@H](CC(C)C)NC(=O)OCc1ccccc1	0
COC(=O)[C@]12C[C@H](CC(=O)N3CCC(c4ccccc4)CC3)C(=O)N(CCc3ccc(OC)c(OC)c3)C1=C[C@H](COCc1ccccc1)O[C@@H]2C	-1
O=c1c2cc3cc(Cl)ccc3nc2ncn1CCc1ccc(O)cc1	0
CC(C)OP(=O)(O)C(C)NC(=O)OCc1ccccc1 (stereo not given)	-2
O=C/C(=C\Nc1ccccn1)c1nc2cc(Cl)ccc2o1	1
CCN(C(=O)CSc1nnc(-c2ccc(F)cc2)c2ccccc12)C1CCS(=O)(=O)C1 (stereo not given)	-1
CC(C)CCN1CCC[C@]2(N[C@H](c3ccccc3)[C@@H]3C(=O)N(Cc4ccccc4)C(=O)[C@@H]32)C1=O	2
SMILES	TTR transcr act	others
C#CCNC(=O)C[C@H]1C[C@@]2(C(=O)OC)C(=C[C@H](COCc3ccccc3)O[C@@H]2C)N(Cc2ccco2)C1=O	0
O=C(N/N=C/c1ccc(O)c(O)c1)N/N=C/c1ccc(O)c(O)c1	11*	TTR inh HuH7=-10;TTR up confirm=-1
O=c1c2cc3cc4c(cc3nc2ncn1CCc1ccccc1)OCO4	0
CCNC(=O)C1(C)CCN(C(=O)c2cccc3ccccc23)C1 (stereo not given)	2
COCCCN1C(=O)C(CC(=O)NC2CC2)CC(C(=O)N(C(C)C)C(C)C)=C1C (stereo not given)	0
O=C1c2ccccc2C(=O)N1CCc1nc(-c2ccccn2)no1	0
COc1ccc(Cl)cc1NC(=O)CSc1nnc(C2CC2)n1N	4
NC(=O)COC(=O)c1cc(=O)[nH]c2ccccc12	0
CC(=O)O[C@H]1C[C@@H](n2cnc3c(Cl)ncnc32)[C@@H]2OC(C)(C)O[C@@H]21	-2
CCn1c(C(O)c2cc(OC)c(OC)c(OC)c2)nc2ccccc21 (stereo not given)	3
CCOC1=C2[C@@H](CN(S(=O)(=O)c3ccc(C)cc3)[C@H]2c2ccccc2Cl)[C@H]2C(=O)N(C(C)(C)C)C(=O)[C@H]2C1	1
COC(=O)C1CN(Cc2ccccc2)CCS(=O)(=O)N1Cc1ccccc1F (stereo not given)	-1
O=C(N/C(=C/c1ccc(Br)cc1)C(=O)N1CCCC1=O)c1ccco1	-1
Cc1ccc(C)c(OCC(=O)O/N=C(\N)c2cccnc2)c1	1
C=CCC(O)(CC=C)CNC(=O)c1ccc(OC)c(OC2CCN(C(C)=O)CC2)c1	1
COc1ccc(S(=O)(=O)Nc2ccc3c(c2)OCO3)cc1OC	17*	TTR inh HuH7=-15;TTR up confirm=0
Cc1noc(NS(=O)(=O)c2ccc(NC(=O)c3ccc(F)cc3)cc2)c1C	-2
COc1ccc2cc3c(N)nn(C(=O)c4ccccc4[N+](=O)[O-])c3nc2c1	26*	TTR inh HuH7=26*;TTR up confirm=-1

Source: PubChem (The Scripps Research Institute Molecular Screening Center)
